Assay [1] can be described thus: rapamycin-like changes in RPL19A-GFP expression – cell-based, S. cerevisiae, multiplex flow cytometry, primary screen (AID 1862).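 Note: lower values mimic rapamycin by blocking the RPL19A rise seen in DMSO cells.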 To be noted: S. cerevisiae RPL19A-GFP strain, flow cytometry fluorescence, 3 h; at 10 µM; stronger effect = lower value. On the technique in general: A flow cytometer gives signals particle by particle.
The nature of assay [2]: TOR pathway GLN3 branch reporter MEP2-GFP changes – S. cerevisiae, multiplex flow cytometry, primary screen (AID 1867;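 active = GFP response, as percent of the DMSO control, above the screen-wide mean plus 3 SD, about 139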;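 note: median GFP channel fluorescence of barcode-gated MEP2-GFP cells measured by flow cytometry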). To be noted: S. cerevisiae MEP2-GFP strain, 3 h, at 10 µM, stronger effect = higher value, 100% means same as DMSO wells.
Assay [3] in a line: TOR pathway RTG branch CIT2 reporter changes – S. cerevisiae, GFP fusion, multiplex flow cytometry, primary screen (AID 1870;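 active = percent response above a set limit, the screen-wide mean plus 3 SD, cut at about 130% in these data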;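 note: barcoded CIT2-GFP strain pooled with four other GFP strains with rapamycin as positive control; median GFP fluorescence per well over plate mean of DMSO wells so 100% = DMSO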). Conditions: S. cerevisiae CIT2-GFP expression, 3 h, at 10 µM, stronger effect = higher value.
The nature of assay [4]: TOR pathway LAP4-GFP level changes – S. cerevisiae, multiplex flow cytometry, primary screen (AID 1873;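 active = GFP signal, as percent of the solvent control, above the screen mean plus 3 SD, about 149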). To be noted: S. cerevisiae LAP4-GFP expression, 3 h, at 10 µM, stronger effect = higher value.
A short description of assay [5]: yeast AGP1-GFP level changes, GLN3 branch – cell-based, multiplex flow cytometry, S. cerevisiae, primary screen (AID 1887;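 active = GFP signal above the screen-wide mean plus 3 SD, that is over about 124.5% of the solvent control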;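 note: AGP1-GFP fusion strain of S. cerevisiae within a five-strain barcoded multiplex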). To be noted: 3 h, at 10 µM, stronger effect = higher value.
Assay [6] is described as follows: reduced mouse 2C T cell binding to pMHC/ICAM-1 vesicles – MLPCN validation set, flow cytometry, LFA-1/ICAM-1 modulator project, pilot screen (AID 2523;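 active = response below a set limit, under 55% cells CD8-positive and vesicle-bound, and CD8 cells' 90th-percentile brightness under 279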;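 for vesicle binding response: mean PE anti-B7-1 fluorescence of CD8+ cells relative to row control; 100% = QL9-loaded vesicles with DMSO vehicle in the same plate row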). To be noted: 2C mouse CD8+ T cells, at 7 µM, stronger effect = lower value; double positive events: measured here: CD8+/vesicle+ event percentage.
Assay [7] addresses Integrin beta-1 (Homo sapiens) + Integrin alpha-4 (Homo sapiens) (UniProt P13612+P05556). Kind of assay: alpha4beta1 integrin LIBS antibody binding reduction – U937 cells, HUTS-21 mAb, flow cytometry, validation set, VLA-4 allosteric modulator project, pilot screen (AID 2674;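 active = inhibition above 50%, about 3 SD of the validation set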;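 note: antibody binding induced by the VLA-4 ligand LDV present at three times its Kd; 0% = LDV ligand with antibody and no compound and 100% = antibody without LDV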). Conditions: HUTS-21 LIBS mAb binding, at 6.7 µM, stronger effect = higher value, binding induced by LDV ligand.
The nature of assay [8]: calorie-restriction mimetic ROS inhibitors, yeast – validation compound set, pilot screen (AID 2706;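 active = superoxide response below 65% of plate, a cut near 3 SD across the whole screen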;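 note: yeast exposed to compound for one week at 30 degrees C before staining; 100% = mean of all compound wells on the same plate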). Conditions: S. cerevisiae aging, superoxide DHE fluorescence; at 10 µM; stronger effect = lower value.
Assay [9] deals with Beta-adrenergic receptor kinase 1 (Homo sapiens) (UniProt P25098). Nature of the assay: GRK2 binders displacing RNA aptamer, biochemical, validation, human GRK2, bead flow cytometry (AID 488806;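 active = aptamer binding inhibition above 30%, about 3 SD of noise from non-fluorescent compounds; inactive = inhibition at or below 30%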). To be noted: bead-bound GRK2, FAM-aptamer displacement, at 10 µM, stronger effect = higher value.
The target in assay [10] is Beta-2 adrenergic receptor (Homo sapiens) (UniProt P07550). Kind of assay: agonist-induced loss of surface beta2AR – cell-based, FAP fluorogen, flow cytometry, validation set, pilot screen (AID 504459;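 active = percent response above 42, roughly 3 SD of non-fluorescent test compounds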;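 note: agonist-driven loss of surface beta2AR via internalization measured by FAP dye flow cytometry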). To be noted: Am2.2-beta2AR cells, at 10 µM, stronger effect = higher value.
Assay [11] deals with AP-2 complex subunit beta (Homo sapiens) (UniProt P63010). Kind of assay: beta-arrestin/AP2 interaction blockers – biochemical, validation set, GST-AP2 beads, flow cytometry, pilot screen (AID 504541;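 active = inhibition above 54%, about 3 SD of non-fluorescent compounds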;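 note: AP2 carries R879A mutation and is captured from E. coli lysate; bead-bound FITC arrestin peptide fluorescence measuring arrestin peptide binding to AP2; 0% = DMSO wells and 100% = excess unlabeled arrestin peptide control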). To be noted: FITC arrestin peptide, at 10 µM, stronger effect = higher value, AP2 beta2 appendage fragment, R879A mutant.
A short description of assay [12]: cytosolic pH regulators acting via V-ATPase – S. cerevisiae, pHLuorin, HTS validation (AID 504600; in the data active = response above about 15%;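 note: plate controls were DMSO for no effect and reference compound for full effect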). To be noted: V-ATPase proton transport, at 10 µM, stronger effect = higher value.
The subject of assay [13] is anti-desmoglein-3 scFv antibody binding to human DSG3. Kind of assay: blockers of pathogenic pemphigus antibody–desmoglein-3 binding – biochemical, validation compound set, bead-based, flow cytometry, pilot screen (AID 588368;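 active = binding below the plate cutoff, the plate median minus 3 SD, with a reading above zero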;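 note: signal is the median channel fluorescence of bead-bound GFP antibody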). Conditions: Protein G beads, DSG3-Fc, scFv-GFP binding, at 10 µM, stronger effect = lower value.
The nature of assay [14]: Nile Red efflux blockade in pump-expressing yeast – validation compound set, multiplex, phenotypic, pilot screen (AID 588506;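 active = efflux inhibition above 0.42, the validation set average plus 4 SD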;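 note: Nile Red retained in cells so higher fluorescence means more efflux inhibition; 0 = negative control wells and 1 = enniatin B 25 µM full block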). Conditions: S. cerevisiae pump-expressing triplex, Nile Red efflux flow cytometry; at 10 µM; stronger effect = higher value; the pumps come from Candida albicans.
Assay [15] deals with ATP-binding cassette sub-family B member 6 (Homo sapiens) (UniProt Q9NP58). Kind of assay: blockers of ABCB6-driven porphyrin uptake – K562-ABCB6 cells, flow cytometry, validation set, pilot screen (AID 588550;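 active = inhibition above the screen-wide mean plus 3 SD, about 51%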;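 note: 0% = DMSO wells and 100% = benzethonium chloride 70 µM positive control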). Conditions: K562-ABCB6 porphyrin accumulation, 1 h, at 10 µM, stronger effect = higher value.
A short description of assay [16]: AML differentiation inducers, ER-HoxA9 marrow cells – cell-based, GFP/MAC1 double positive, flow cytometry, validation set, primary screen (AID 588685;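 active = differentiation response of at least 50%, scaled between solvent and reference control, from cells with both markers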;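 note: compound exposure lasts four days before antibody staining and flow analysis; 0% = DMSO wells and 100% = 5 µM fulvestrant positive control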). To be noted: stronger effect = higher value, normalized: vehicle 0, fulvestrant 100.

Results filed as inconclusive are left out. Active and inactive are the calls of the source. Cut-off read from the data, not from the text of the source, unless noted: active = percent of DMSO control GFP below about 86%; inactive = the rest, inconclusive results apart.

Here are results for five molecules from PubChem BioAssay.

As a reminder, the inhibition is the relative decrease from the control value, in per cent.

Sequence of Beta-2 adrenergic receptor (Homo sapiens) (P07550 whole entry, looked up): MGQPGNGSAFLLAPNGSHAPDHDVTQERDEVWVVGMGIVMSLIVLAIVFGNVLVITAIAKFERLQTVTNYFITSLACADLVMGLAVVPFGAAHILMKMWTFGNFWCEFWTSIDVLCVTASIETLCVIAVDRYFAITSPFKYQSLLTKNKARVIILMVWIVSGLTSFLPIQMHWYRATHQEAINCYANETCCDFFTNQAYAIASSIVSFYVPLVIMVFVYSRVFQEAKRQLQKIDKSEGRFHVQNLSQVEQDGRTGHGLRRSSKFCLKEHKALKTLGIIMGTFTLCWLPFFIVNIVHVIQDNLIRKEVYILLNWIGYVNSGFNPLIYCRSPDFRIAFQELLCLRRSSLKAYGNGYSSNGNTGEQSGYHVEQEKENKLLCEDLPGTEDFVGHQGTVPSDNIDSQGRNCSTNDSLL
Sequence of AP-2 complex subunit beta (Homo sapiens) (P63010 whole entry, looked up, the tested form may be a part, one chain of several): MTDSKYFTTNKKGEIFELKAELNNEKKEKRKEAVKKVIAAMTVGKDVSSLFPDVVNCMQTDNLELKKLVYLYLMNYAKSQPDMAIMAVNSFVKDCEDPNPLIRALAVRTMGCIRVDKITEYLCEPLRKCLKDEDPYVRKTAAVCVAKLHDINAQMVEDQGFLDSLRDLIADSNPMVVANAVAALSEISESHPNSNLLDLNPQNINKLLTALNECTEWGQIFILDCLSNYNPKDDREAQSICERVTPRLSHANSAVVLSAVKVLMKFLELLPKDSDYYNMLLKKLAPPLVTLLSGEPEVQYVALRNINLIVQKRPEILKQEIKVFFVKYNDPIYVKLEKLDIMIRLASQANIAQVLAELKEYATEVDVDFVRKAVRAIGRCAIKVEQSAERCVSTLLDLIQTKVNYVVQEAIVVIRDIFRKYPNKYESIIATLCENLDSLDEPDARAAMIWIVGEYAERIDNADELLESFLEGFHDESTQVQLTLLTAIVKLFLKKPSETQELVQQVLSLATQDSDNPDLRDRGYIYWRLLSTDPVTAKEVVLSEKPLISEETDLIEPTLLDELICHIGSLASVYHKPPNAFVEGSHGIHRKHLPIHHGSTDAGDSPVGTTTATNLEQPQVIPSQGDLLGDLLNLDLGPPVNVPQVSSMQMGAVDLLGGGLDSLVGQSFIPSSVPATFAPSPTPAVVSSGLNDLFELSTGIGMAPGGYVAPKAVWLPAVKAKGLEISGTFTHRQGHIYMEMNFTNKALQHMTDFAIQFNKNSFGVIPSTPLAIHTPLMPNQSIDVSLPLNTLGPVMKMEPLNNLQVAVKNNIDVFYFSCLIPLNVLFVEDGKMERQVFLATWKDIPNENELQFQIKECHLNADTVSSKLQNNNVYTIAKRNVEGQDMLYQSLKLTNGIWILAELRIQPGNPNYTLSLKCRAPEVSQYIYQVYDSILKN
Sequence of Beta-adrenergic receptor kinase 1 (Homo sapiens) (P25098 whole entry, looked up): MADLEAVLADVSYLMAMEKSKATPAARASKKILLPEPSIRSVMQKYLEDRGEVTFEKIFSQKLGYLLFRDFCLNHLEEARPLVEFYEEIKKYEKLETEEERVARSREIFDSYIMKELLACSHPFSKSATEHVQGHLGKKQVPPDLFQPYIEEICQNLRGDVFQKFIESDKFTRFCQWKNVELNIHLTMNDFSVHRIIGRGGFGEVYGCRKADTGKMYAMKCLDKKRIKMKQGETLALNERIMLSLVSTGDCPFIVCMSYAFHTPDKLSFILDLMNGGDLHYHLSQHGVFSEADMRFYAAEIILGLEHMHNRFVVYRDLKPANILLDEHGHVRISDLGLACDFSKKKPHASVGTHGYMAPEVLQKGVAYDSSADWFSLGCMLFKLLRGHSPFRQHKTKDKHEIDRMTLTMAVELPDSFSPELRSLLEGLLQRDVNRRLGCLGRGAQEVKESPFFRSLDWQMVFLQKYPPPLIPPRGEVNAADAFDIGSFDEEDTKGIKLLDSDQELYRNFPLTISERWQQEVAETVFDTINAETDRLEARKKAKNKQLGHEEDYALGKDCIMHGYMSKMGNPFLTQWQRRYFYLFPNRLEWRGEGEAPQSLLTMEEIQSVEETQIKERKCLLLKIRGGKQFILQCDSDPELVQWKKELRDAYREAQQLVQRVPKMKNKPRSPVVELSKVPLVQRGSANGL
Sequence of ATP-binding cassette sub-family B member 6 (Homo sapiens) (Q9NP58 whole entry, looked up): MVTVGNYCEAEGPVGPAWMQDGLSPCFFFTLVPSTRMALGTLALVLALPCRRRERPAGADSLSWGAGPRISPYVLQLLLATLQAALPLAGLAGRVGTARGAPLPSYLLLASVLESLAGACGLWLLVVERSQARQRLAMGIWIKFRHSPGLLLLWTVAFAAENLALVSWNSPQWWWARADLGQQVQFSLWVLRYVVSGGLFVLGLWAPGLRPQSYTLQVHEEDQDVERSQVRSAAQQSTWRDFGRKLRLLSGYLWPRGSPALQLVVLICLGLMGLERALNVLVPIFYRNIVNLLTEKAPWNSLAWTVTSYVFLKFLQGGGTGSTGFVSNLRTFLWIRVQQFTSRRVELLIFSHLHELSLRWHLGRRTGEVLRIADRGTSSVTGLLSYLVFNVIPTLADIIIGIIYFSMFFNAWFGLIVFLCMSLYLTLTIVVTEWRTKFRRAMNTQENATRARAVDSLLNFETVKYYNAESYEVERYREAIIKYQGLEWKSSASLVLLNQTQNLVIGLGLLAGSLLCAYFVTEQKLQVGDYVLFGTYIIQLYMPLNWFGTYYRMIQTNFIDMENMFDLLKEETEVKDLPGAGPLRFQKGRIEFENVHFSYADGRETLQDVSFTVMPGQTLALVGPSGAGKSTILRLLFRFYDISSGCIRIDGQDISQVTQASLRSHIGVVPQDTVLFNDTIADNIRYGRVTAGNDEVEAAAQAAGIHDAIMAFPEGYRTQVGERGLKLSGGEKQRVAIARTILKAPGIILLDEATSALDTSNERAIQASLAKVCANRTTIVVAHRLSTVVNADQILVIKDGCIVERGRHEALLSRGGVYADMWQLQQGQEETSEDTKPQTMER
Sequence of Integrin beta-1 (Homo sapiens) + Integrin alpha-4 (Homo sapiens) (P05556 whole entry, looked up): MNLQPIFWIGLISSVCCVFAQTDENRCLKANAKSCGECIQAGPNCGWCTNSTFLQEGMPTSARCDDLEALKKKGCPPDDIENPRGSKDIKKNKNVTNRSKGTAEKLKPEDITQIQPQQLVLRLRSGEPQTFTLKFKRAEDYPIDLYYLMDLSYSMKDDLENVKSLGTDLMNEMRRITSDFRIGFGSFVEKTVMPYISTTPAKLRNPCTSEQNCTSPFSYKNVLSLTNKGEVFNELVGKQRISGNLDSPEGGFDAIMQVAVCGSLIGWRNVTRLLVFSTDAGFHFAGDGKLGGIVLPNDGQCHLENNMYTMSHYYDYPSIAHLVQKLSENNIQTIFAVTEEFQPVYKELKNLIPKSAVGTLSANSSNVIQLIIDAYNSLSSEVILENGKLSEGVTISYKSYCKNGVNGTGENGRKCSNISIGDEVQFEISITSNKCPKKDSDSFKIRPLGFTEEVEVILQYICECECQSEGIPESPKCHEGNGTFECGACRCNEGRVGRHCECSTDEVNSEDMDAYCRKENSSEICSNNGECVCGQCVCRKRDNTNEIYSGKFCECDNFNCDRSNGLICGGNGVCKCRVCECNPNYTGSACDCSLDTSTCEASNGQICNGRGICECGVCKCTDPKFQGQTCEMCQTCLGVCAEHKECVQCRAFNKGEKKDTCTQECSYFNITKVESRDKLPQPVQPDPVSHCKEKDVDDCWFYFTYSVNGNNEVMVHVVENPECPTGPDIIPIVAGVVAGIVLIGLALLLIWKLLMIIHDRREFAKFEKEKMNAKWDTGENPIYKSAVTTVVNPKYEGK
Sequence of Integrin beta-1 (Homo sapiens) + Integrin alpha-4 (Homo sapiens) (P13612 whole entry, looked up): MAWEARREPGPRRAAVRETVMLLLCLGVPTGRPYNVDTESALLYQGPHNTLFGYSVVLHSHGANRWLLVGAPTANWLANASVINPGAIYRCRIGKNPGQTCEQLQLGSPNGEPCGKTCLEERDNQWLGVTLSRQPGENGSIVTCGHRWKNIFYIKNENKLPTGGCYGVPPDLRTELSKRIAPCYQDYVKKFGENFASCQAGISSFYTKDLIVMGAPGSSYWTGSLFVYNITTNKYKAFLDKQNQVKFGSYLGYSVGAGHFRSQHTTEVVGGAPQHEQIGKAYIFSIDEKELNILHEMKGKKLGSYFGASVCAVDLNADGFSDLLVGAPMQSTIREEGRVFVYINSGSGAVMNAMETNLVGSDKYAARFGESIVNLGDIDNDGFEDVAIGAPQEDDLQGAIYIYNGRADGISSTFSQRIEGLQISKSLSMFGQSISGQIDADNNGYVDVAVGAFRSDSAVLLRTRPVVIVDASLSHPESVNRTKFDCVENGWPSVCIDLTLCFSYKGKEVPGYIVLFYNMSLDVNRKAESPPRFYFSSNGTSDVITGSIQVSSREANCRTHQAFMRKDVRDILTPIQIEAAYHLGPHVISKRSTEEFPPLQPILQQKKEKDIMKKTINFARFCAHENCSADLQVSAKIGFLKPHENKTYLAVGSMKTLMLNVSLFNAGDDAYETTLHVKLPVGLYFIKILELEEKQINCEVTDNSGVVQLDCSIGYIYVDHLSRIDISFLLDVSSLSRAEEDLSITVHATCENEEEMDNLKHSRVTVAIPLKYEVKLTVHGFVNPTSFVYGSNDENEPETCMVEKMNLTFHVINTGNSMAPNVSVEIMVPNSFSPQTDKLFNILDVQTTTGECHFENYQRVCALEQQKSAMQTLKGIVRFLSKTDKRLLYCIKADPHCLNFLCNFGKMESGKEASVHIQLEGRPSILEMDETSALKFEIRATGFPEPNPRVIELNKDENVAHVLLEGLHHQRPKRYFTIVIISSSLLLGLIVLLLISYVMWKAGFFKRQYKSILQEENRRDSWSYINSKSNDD

Turning to `CN(C)CCCN1c2ccccc2Sc2ccccc21`, the percent of DMSO control GFP in [1] is 98.1% (inactive). In addition, the GFP response vs DMSO is 102% (inactive) in assay [2] and 107% (inactive) in assay [4]. Further, in [3], the percent response of DMSO control was 99.6% (inactive). Also, the GFP response, % of DMSO in [5] was 120% (inactive). The molecule further gave a double positive events in [6] of 61.4%. The vesicle binding response in [6] was 202% (inactive). Further, the inhibition in assay [7] was 44% (inactive); in [11], 7.22% (inactive); in assay [15], 8% (inactive). The superoxide response (% of plate) in assay [8] is 96.9% (inactive). The aptamer binding inhibition in assay [9] is -3% (inactive). Further, the response was 0.87% (inactive) in [10] and -5.2% (inactive) in [12]. Moreover, the binding (% of control) in assay [13] was 102% (inactive). Moreover, the efflux inhibition (fraction of control) in assay [14] is -0.09 (inactive). Also, the differentiation response in assay [16] is 23.6% (inactive).
For the molecule `CC(=O)c1c[nH]c2ccc(C)cc2c1=O`, in [1], the percent of DMSO control GFP is 97.4% (inactive). Besides, the GFP response vs DMSO in assay [2] is 99.6% (inactive); in [4] it was 114% (inactive). The percent response of DMSO control in assay [3] was 97.7% (inactive). The GFP response, % of DMSO in assay [5] is 94.9% (inactive). The molecule also showed a double positive events in assay [6] of 60.8%. Besides, the vesicle binding response in assay [6] is 228% (inactive). Further, the inhibition in [7] was -85.1% (inactive); in assay [11], 34.1% (inactive); in assay [15], 1% (inactive). Besides, the superoxide response (% of plate) in [8] was 104% (inactive). For the same molecule, in [9], the aptamer binding inhibition was 0% (inactive). Besides, the results for the response in assay [10] and in assay [12] were -3.59% (inactive) and -1.39% (inactive), respectively. In addition, the binding (% of control) in assay [13] is 101% (inactive). Also, in assay [14], the efflux inhibition (fraction of control) was -0.31 (inactive). Also, the differentiation response in [16] was -18.4% (inactive).
`O=C(CCC(=O)c1cccs1)c1cccs1`: in assay [1], the percent of DMSO control GFP was 99.5% (inactive). The GFP response vs DMSO was 96.3% (inactive) in assay [2] and 72.6% (inactive) in assay [4]. Besides, in assay [3], the percent response of DMSO control is 107% (inactive). The GFP response, % of DMSO in assay [5] is 86.5% (inactive). For the same molecule, the double positive events in assay [6] was determined as 60.5%. The vesicle binding response in assay [6] is 125% (inactive). In addition, the results for the inhibition in assay [7], in assay [11] and in assay [15] were -4.52% (inactive), -11.3% (inactive) and 6% (inactive), respectively. For the same molecule, the superoxide response (% of plate) in [8] is 108% (inactive). Moreover, the aptamer binding inhibition in assay [9] was 3% (inactive). Besides, the results for the response in assay [10] and in [12] were -4.9% (inactive) and 1.04% (inactive), respectively. Further, the binding (% of control) in [13] is 91.5% (inactive). Besides, in assay [14], the efflux inhibition (fraction of control) was -0.1 (inactive). Besides, the differentiation response in assay [16] is -20% (inactive).
For `Cc1ccc(S(=O)(=O)NC(=O)NN2CCCCCC2)cc1`, the percent of DMSO control GFP in assay [1] was 102% (inactive). Besides, the GFP response vs DMSO was 110% (inactive) in [2] and 96.6% (inactive) in assay [4]. The percent response of DMSO control in [3] is 100% (inactive). For the same molecule, in [5], the GFP response, % of DMSO is 97.5% (inactive). For the same molecule, the double positive events in assay [6] was determined as 61.4%. The vesicle binding response in [6] is 226% (inactive). For the same molecule, the inhibition in assay [7] was 29.6% (inactive); in [11], 3.4% (inactive); in assay [15], -2% (inactive). Moreover, the superoxide response (% of plate) in assay [8] was 92.2% (inactive). Also, the aptamer binding inhibition in assay [9] is 4% (inactive). Moreover, the response in assay [10] was -9.17% (inactive); in [12], -0.51% (inactive). Further, the binding (% of control) in assay [13] is 99.7% (inactive). Also, the efflux inhibition (fraction of control) in assay [14] is -0.04 (inactive). The differentiation response in assay [16] was 14.9% (inactive).
Take `CC(C)OC(=O)C1C(=O)CC(C)(O)C(C(=O)OC(C)C)C1c1cccc(O)c1` (stereo not given): the percent of DMSO control GFP in assay [1] is 105% (inactive). Besides, the GFP response vs DMSO is 99.7% (inactive) in [2] and 101% (inactive) in [4]. The percent response of DMSO control in [3] is 105% (inactive). For the same molecule, the GFP response, % of DMSO in [5] was 114% (inactive). In [6], this molecule gave a double positive events of 55.9%. Further, the vesicle binding response in assay [6] was 278% (inactive). For the same molecule, the figures for the inhibition in [7], in assay [11] and in assay [15] were -18.5% (inactive), 29.4% (inactive) and -13% (inactive), respectively. Also, the superoxide response (% of plate) in assay [8] is 85.3% (inactive). The aptamer binding inhibition in assay [9] is -5% (inactive). Besides, the response is 6.25% (inactive) in [10] and -3.54% (inactive) in assay [12]. The binding (% of control) in [13] is 99.8% (inactive). Further, the efflux inhibition (fraction of control) in assay [14] is -0.22 (inactive). Further, the differentiation response in assay [16] was -11.9% (inactive).
